# Sampled rows, rich in hits. Any-hit rate of the full collection: about 3%.
# TexasRed fluor: Total Fluorescence Counterscreen for Inhibitors of the Interaction of Thyroid Hormone Receptor and Steroid Receptor Coregulator 2; AID 1479, 2009; TRb/SRC2 Texas Red total fluorescence interference; Potency, µM (highest dose often 106 µM); 280,000 compounds, 0.29% hits; active means well fitted curve in either direction with a large enough effect; inconclusive means small, poorly fitted or top-dose-only effect
#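 Human TRb ligand-binding domain at 0.6 uM with 20 nM Texas Red SRC2 peptide in Tris buffer containing 1 uM T3 and 5% DMSO, incubated with compound 5 h at ambient temperature. Total fluorescence (555/632 nm) calculated as parallel + 2 × perpendicular.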
# TRb-SRC2 inh: qHTS for Inhibitors of the Interaction of Thyroid Hormone Receptor and Steroid Receptor Coregulator 2. TRbeta-SRC2 peptide binding, fluorescence polarization; receptor liganded with 1 µM T3. 280,000 compounds, 0.065% hits. Thyroid hormone receptor beta (Homo sapiens), P10828. Potency, µM (titrated, usually from 106 µM), most hits filed as inhibitors; further: nearly all actives have a fitted effect of over 50% in size
# Target sequence (P10828 whole entry, looked up): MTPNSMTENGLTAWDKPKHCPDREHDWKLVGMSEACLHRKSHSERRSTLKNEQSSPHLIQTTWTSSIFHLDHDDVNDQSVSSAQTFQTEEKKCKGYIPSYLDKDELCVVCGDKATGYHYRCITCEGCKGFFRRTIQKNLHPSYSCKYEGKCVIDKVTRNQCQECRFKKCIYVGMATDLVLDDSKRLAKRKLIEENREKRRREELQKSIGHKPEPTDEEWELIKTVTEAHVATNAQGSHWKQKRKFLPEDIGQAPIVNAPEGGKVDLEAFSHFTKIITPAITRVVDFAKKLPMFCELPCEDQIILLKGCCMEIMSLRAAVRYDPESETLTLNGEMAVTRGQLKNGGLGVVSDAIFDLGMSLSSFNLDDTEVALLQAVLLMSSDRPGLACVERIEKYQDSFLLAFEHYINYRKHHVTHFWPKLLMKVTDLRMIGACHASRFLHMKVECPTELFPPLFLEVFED
#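 Polarization signal, normalized between peptide-alone and full complex controls, measured compound effects on T3-liganded human TRb LBD (0.6 uM) binding 20 nM Texas Red SRC2 peptide after 5 hr.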
# Tau fibril FP: qHTS for Inhibitors of Tau Fibril Formation, Fluorescence Polarization; Microtubule-associated protein tau (Homo sapiens), P10636; K18 P301L tau heparin fibrillization, Alexa594 FP, 6 h; Potency, µM (series often up to 57.7 µM), usual class: inhibitors; 280,000 compounds, 0.39% hits; further: nearly all actives have a fitted effect of over 55% in size
# Target sequence (P10636 561-689 P618L limits assumed): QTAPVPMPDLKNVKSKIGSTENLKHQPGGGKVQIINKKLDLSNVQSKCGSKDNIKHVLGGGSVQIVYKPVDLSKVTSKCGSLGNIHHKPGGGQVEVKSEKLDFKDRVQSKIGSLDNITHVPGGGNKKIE
#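 Quantitative HTS format: compounds meet 15 uM recombinant K18 P301L tau and Alexa 594-tau tracer in 100 mM sodium acetate pH 7; 20 uM heparin triggers fibrillization at 37 C over 6 hr; FP gives the signal.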
# Tau fluor counter: Counterscreen qHTS for Inhibitors of Tau Fibril Formation, Fluorescence Polarization; 280,000 compounds, 0.93% hits; Potency, µM (series often up to 57.7 µM); tau K18 P301L Alexa594 fluorescence, heparin fibrillization; further: nearly all actives have a fitted effect of over 55% in size
#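 Human tau K18 P301L (15 uM unlabeled, 0.24 uM Alexa 594-labeled) in 100 mM sodium acetate pH 7 with 20 uM heparin, 6 hr at 37 C. ThT 30 uM added, 1 hr ambient; Alexa 594 FP and total fluorescence read at 555/632 nm.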
# Tau ThT inhib: qHTS for Inhibitors of Tau Fibril Formation, Thioflavin T Binding; Microtubule-associated protein tau (Homo sapiens), P10636; recombinant tau K18 P301L, heparin-induced fibrillization, ThT fluorescence; Potency, µM (titrated, usually from 57.4 µM), hits mostly inhibitors; 270,000 compounds, 2.1% hits; AID 1460, 2008; further: nearly all actives have a fitted effect of over 55% in size
#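 Fibril formation assay: tau K18 P301L at 15 uM with trace Alexa 594 label, heparin inducer 20 uM, pH 7 sodium acetate buffer, 37 C for 6 hr; endpoint ThT signal.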
# Hits are given with their value; i = inactive; ? = inconclusive; nt = no result given; [ ] = another dose, or the depositor's remark. Unless noted, the call rests on the fitted dose curve; in most records, active means well fitted curve in the direction sought with a large enough effect; inconclusive means small, poorly fitted or top-dose-only effect, or another doubt; inactive means no such curve, though single readings can be large; an effect the other way counts as inactive or inconclusive.
SMILES,TexasRed fluor,TRb-SRC2 inh,Tau fibril FP,Tau fluor counter,Tau ThT inhib
O=C(Nc1ncccn1)c1cc([N+](=O)[O-])cc([N+](=O)[O-])c1,i,i,i,i,i
COc1ccc(CNC(=O)CN(c2ccccc2OC)S(=O)(=O)c2ccc(C)cc2)cc1,i,i,i,i,i
O=C(O)c1ccccc1NC(=S)NC(=O)c1sc2ccccc2c1Cl,i,i,i,i,?
CC1=NOC(=O)/C1=C\c1ccc(-c2ccc(Cl)cc2Cl)o1,i,i,i,?,20µM
COc1cccc(C2Nc3ccccc3-c3nnc(SCc4ccccc4)nc3O2)c1OC (configuration not stated),i,i,i,i,i
COc1cc(/C=C2\S/C(=N/S(=O)(=O)Cc3ccccc3)NC2=O)c([N+](=O)[O-])cc1OC,i,i,i,i,?
CCc1ccc(Oc2c(C(F)(F)F)oc3c(CN4CCCC(C)C4)c(O)ccc3c2=O)cc1 (configuration not stated),i,i,i,i,i
CC1=C(C(=O)Nc2ccccc2)C(c2ccc(C)o2)n2c(s/c(=C\c3ccco3)c2=O)=N1 (configuration not stated),i,i,?,?,13µM
COc1cc(/C=C(\C#N)c2nc3ccc(C)cc3[nH]2)c([N+](=O)[O-])cc1OC,i,i,i,?,14.1µM
CCCCNc1nc(C)nc2c1nc(-c1ccccc1)n2CCCN1CCCCC1C (configuration not stated),i,i,i,i,i
Cc1ccc(-c2[nH]c3ccccc3c2SCCNC(=O)c2ccc(S(=O)(=O)N3CCOCC3)cc2)cc1,i,i,i,3.5µM[quencher],i
O=[N+]([O-])c1ccc(-c2ccc(/C=N/O)o2)cc1,i,i,i,i,7.1µM
CC1=C([N+](=O)[O-])C(c2ccccc2)C2=C(N1)c1ccccc1C2=O (configuration not stated),i,i,i,16µM[quencher],16µM
O=S(=O)(O)c1cc(O)c2c(N=Nc3ccc(Nc4ccccc4)c4c(S(=O)(=O)O)cccc34)cc(S(=O)(=O)O)cc2c1,20µM[quencher],i,nt,nt,nt
Cc1cc(C)n(-c2nnc(NCc3ccc(Cl)cc3)nn2)n1,i,i,i,i,?
Oc1ccccc1Nc1nc(NCc2ccccc2)c2ccccc2n1,i,i,i,15.8µM[quencher],i
NC(=S)NCCC[C@H](N)C(=O)O,i,i,i,i,i
O=C(c1ccco1)[C@@H]1[C@@H]2C(=O)N(c3ccccc3)C(=O)[C@@H]2C2c3ccccc3C=CN21 (some centres not stated),i,i,?,i,25µM
CN(c1ccc(O)cc1)c1nc(-c2ccccc2)cs1,i,i,?,15.8µM[quencher],?
CCN1C(C(=O)c2ccccc2)=C(OC(=O)COc2ccccc2)c2ccccc2S1(=O)=O,i,i,i,i,?
Oc1ccc(N=Cc2ccc(O)c(O)c2)cc1,i,i,8.9µM,?,3.2µM
Cc1nc(S/C(=C/c2ccc(-c3ccc(C(=O)O)cc3)o2)C(=O)O)n[nH]1,i,i,i,i,4.47µM
C=CCCC(=O)Nc1nc(C)c(-c2csc(Nc3ccc(Cl)cc3Cl)n2)s1,i,i,i,14µM[quencher],7.9µM
CN(C)c1ccc(/C=N/NC(=O)c2cccc(C(=O)N/N=C/c3ccc(N(C)C)cc3)n2)cc1,i,i,i,i,i
COc1ccc(SN=C2C(C)=CC(=O)C=C2C)cc1,i,i,?,?,2.8µM
SMILES,TexasRed fluor,TRb-SRC2 inh,Tau fibril FP,Tau fluor counter,Tau ThT inhib
COC(=O)CCC(=O)OC1(C)C(=O)C2=CN(CCCCO)C(c3ccc(OC)cc3)=CC2=C(Br)C1=O (configuration not stated),i[11.2 µM],i[11.2 µM],i[11.6 µM],i[11.6 µM],i[11.5 µM]
O=C1NN(c2ccccc2)C(=O)/C1=C\c1ccc(-c2cc([N+](=O)[O-])ccc2O)o1,?,i,?,7.9µM[quencher],3.5µM
COc1ccccc1CNc1ccnc(-c2ccc3c(c2)OCO3)n1,i,i,i,i,i
CCCOc1ccc(CN2C(=O)C(=O)c3cccc(C)c32)cc1,i,i,i,i,17.8µM
Nc1nonc1C(=O)NCCN=Cc1ccccc1O,i,i,i,i,i
COC(=O)NC(/C(C(=O)OC)=C(\C)NCc1ccccc1)c1cccs1 (configuration not stated),i[11.2 µM],i[11.2 µM],i[11.6 µM],i[11.6 µM],i[11.5 µM]
CN(C)/C=C1\NC(=S)N(c2ccccc2)C1=O,i,i,i,i,i
COc1ccc(CNC(=O)c2sc(=S)n(-c3ccccc3)c2N)cc1,i,i,i[0.0958 µM],i[0.0958 µM],nt
O=C(CCc1ccc(S(=O)(=O)N2CCOCC2)cc1)N/N=C/c1ccc(O)c(O)c1O,i,i,?,i,25.1µM
C/C(CCN1CCCCc2nc(C)c(C)cc21)=N\O[C@@H](C)c1cc(-c2c(C)cc(C)cc2C)no1,i[11.2 µM],i[11.2 µM],i[11.6 µM],i[11.6 µM],i[11.5 µM]
CCCCC/C=C\C\C=C/C=C/C=C/[C@@H](SC[C@H](N)C(=O)NCC(=O)O)[C@@H](O)CCCC(=O)O,i,i,i,i,i
CN1CCN(S(=O)(=O)c2cc([N+](=O)[O-])ccc2N/N=C/c2ccc(Cl)cc2)CC1,i,i,i,i,i
CN(C)S(=O)(=O)c1cccc(NC(=S)N/N=C/c2cc(Br)ccc2O)c1,i,i,?,7.94µM[quencher],?
COc1ccc(C(=O)N(O)c2ccccc2)cc1,i,i,i,i,i
CC(C)c1ccc(NC(=O)C(Cc2ccccc2)NS(=O)(=O)c2ccc3c(c2)oc(=O)n3C)cc1 (configuration not stated),i,i,?,i,i
O=[N+]([O-])c1ccc(N/N=C/c2ccc(O)c(O)c2O)c(S(=O)(=O)N2CCOCC2)c1,?,i,10µM,?,3.98µM
CCOC(=O)c1ccc(N2NC(=O)/C(=C/c3ccc(OC(=O)c4ccco4)c(OC)c3)C2=O)cc1,i,i,i,?,22µM
Cc1ccc(NC(=O)Nc2nnc(CSCCOc3ccc(Cl)cc3)s2)cc1,i,i,?,i,i
O=C(Nc1cccc(Cl)c1)Nc1nnc(CC2=CCCCC2)s1,i,i,11µM,?,i
CCOC(=O)c1cnc2ccc(C)cc2c1Nc1ccc(N(CC)CC)cc1,i,i,?,?,13µM
CCOc1ccc(CNc2cccc(SC)c2)cc1,i,i,i,i,15.8µM
Cc1ccc(S(=O)(=O)/C(C#N)=C/c2c[nH]c3ccccc23)cc1,i,i,12.6µM,10µM[quencher],?
O=S(=O)(c1ccccc1Br)N(Cc1ccccc1)Cc1ccco1,i,i,nt,nt,nt
O=C1CCC[C@@H](C(C(=O)OCc2ccccc2)C(=O)OCc2ccccc2)C1,i[11.2 µM],i[11.2 µM],i[11.6 µM],i[11.6 µM],i[11.5 µM]
O=C(/C=C/c1ccc2c(c1)OCCO2)c1ccccc1,i,i,?,i,?
CCOC(=O)c1ccc(NC(=O)CC2Nc3cc(C)c(C)cc3NC2=O)cc1 (configuration not stated),i,i,i,14µM[quencher],?

# Screens (PubChem BioAssay)
